Here are results for four compounds from ChEMBL document CHEMBL1201862, “PubChem BioAssay data set” (2004).

The species entered for the assay is Mus musculus. Kind of assay: Confirmation Concentration-Response Assay for Epigenetic Modulators. Format: functional.
In the case of `COc1cccc(C(=O)NC(c2ccco2)c2cc(Cl)c3cccnc3c2O)c1` (centres undefined), the Potency was 77.1 µM (active).
As for `CC(C)C(=O)NC(c1ccc(Cl)cc1Cl)c1ccc2cccnc2c1O` (centres undefined), the Potency was 73.2 µM (active).
Under `CC(C)C(=O)NC(c1ccco1)c1cc(Cl)c2cccnc2c1O` (centres undefined) stands 341 µM (active); under `COc1ccc(C)cc1/N=N/c1ccc(O)c2ncccc12`, 77.1 µM (active).
